We go through three molecules from PubChem BioAssay AID2284364 (EPA ToxCast).

SMILES strings stand for the structures. Several values for one entry are separate records, joined by “and”; a condition that tells them apart may be missing. Equal values may be shown once. Activity calls are given as the source filed them. Rule for the calls: active = hit-call score of the fitted dose curve at least 0.9, where 1 is the maximum; inactive = score below 0.9.

Chain of Peroxisome proliferator-activated receptor gamma (Homo sapiens) (P37231 whole entry, looked up): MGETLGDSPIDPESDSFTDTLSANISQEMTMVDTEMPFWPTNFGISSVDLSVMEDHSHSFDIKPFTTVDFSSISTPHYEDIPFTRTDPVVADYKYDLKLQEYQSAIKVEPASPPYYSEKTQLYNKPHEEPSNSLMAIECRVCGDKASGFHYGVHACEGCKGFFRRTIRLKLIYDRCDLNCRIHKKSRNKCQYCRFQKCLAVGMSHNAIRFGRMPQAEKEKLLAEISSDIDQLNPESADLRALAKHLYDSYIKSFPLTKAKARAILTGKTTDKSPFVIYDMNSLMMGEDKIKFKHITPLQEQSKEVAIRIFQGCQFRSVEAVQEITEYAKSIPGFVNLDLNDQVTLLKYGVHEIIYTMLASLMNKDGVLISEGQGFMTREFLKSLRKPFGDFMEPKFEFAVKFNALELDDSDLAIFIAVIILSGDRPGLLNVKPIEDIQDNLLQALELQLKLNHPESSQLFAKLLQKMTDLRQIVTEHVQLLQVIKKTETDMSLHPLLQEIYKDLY

For this test, the target named is Peroxisome proliferator-activated receptor gamma (Homo sapiens) (UniProt P37231). As to the kind of experiment: ERF_US_NR_hPPARG: Eurofins (ERF) Nuclear Receptor (NR) Cell Based Protein-Protein Interaction LeadHunter Assay for human Peroxisome Proliferator-activated Receptor-gamma (PPARg) Agonism. As to the method:
ERF_US_NR_hPPARG is a cell-based, single-readout assay that uses extracted gene-proteins in a cell-line assay. Measurements were taken 5 hours after chemical dosing in a 384-well plate. See PPARgamma Human NHR Cell Based Agonist Protein-Protein Interaction Assay, DiscoverX.ERF_US_NR_hPPARG is an assay component calculated from the ERF_US_NR_hPPARG assay. It is designed to measure […] using a type of binding reporter as detected by scintillation counting with radiometry technology.Data from the assay component ERF_US_NR_hPPARG was analyzed at the assay endpoint, ERF_US_NR_hPPARG, in the positive analysis fitting direction relative to DMSO as the negative control and baseline of activity. Using a type of binding reporter, gain-of-signal activity can be used to understand changes in binding as they relate to gene PPARG. To generalize the intended target to other relatable targets, this assay endpoint is annotated to the nuclear receptor intended target family, where the subfamily is non-steroidal.
Cells were seeded in a total volume of 20 uL into white walled, 384-well microplates and incubated at 37C overnight prior to testing.Briefly, intermediate dilution of sample stocks was performed to generate 5X sample in assay buffer. 5 uL of 5X sample was added to cells and incubated at 37C for 300 minutes. Final assay vehicle concentration was 1%. The results are expressed as a percent efficacy of the control ligand.
On to `NC(=O)c1nc(-c2cccc(-c3cc(F)ccc3OCC(F)(F)C(F)(F)F)c2)n[nH]1`, for which the outcome was inactive.
One may read the AC50 as the concentration at which the activity in the assay is half-maximal. `O=C(CC(=O)C(F)(F)C(F)(F)C(F)(F)F)c1cccs1`: the AC50 was 21.7 µM (active) and 23.7 µM (active).
With `O=C(O)CCC(F)(F)C(F)(F)C(F)(F)F`, the molecule was classed as inactive.
